# Assay outcomes: PubChem, National Center for Advancing Translational Sciences (NCATS)
# This is a sample that favours compounds with a hit; in the whole collection about 2.8% have one here.
# LDHA inh: inhibitors of human lactate dehydrogenase A; purified LDHA, NADH/diaphorase-resazurin fluorescence; stronger effect = lower value; P00338; activity change, % (values are at about 110 or 230 µM); hit rate 0.15% among 480,000; in the data active = activity change below about -30%; inconclusive = mostly about -25% to -30%;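 also: plate controls were DMSO wells for no effect and wells without enzyme for full effect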
#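 Resorufin fluorescence (ex540/em590), read at 0 and 20 min after diaphorase/resazurin addition, reports the NADH left after a 5 min room-temperature reaction of 2 nM human LDH5 with 0.06 mM NADH and 0.2 mM pyruvate.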
# D3 ag: activates the human D3 dopamine receptor; P35462; D3R DiscoveRx beta-arrestin cells, luminescence, 90 min; max activation, %; hit rate 0.58% among 410,000; AID 652048; in the data active = max activation above about 30%; also: 0% is about no effect
#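 Cells at 1500/well, incubated overnight, then treated with pinned compounds (dopamine as control) for 90 min at 37 degrees C. DiscoveRx reagent added for 30 - 60 minutes at room temperature; luminescence read.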
# RGS4 inh: inhibitors of human regulator of G protein signaling 4 | Transcreener GDP fluorescence polarization, RGS4-accelerated GTP hydrolysis | Potency, µM (top dose mostly 114 µM), for inactives: top-dose activity change, negative = inhibition, actives largely listed as inhibitors | hit rate 0.039% among 390,000 | P49798 | AID 504845; active = well fitted inhibition curve with a large enough effect; inconclusive = small, poorly fitted or top-dose-only effect; inactive = no such curve, though single readings can be large or run the other way; also: potency is read from the fitted curve at half-maximal effect; % is scaled to controls: 0 for no effect and ±100 for the full control effect; nearly all actives have a fitted effect of over 75% in size
# Target sequence (P49798 whole entry, looked up): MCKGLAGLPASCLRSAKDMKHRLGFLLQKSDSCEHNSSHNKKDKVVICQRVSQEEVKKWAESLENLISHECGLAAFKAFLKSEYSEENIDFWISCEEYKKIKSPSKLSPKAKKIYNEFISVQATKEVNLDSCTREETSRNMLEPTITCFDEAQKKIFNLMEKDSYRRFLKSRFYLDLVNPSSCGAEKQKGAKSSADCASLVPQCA
#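 MLSMR compounds (23 nl, pin-transferred) preincubated 10 min at room temperature with a 500nM (2x) first reagent, then RGS4 at 900nM (2x) plus Transcreener GDP mix added; fluorescence polarization (620/688 nm) read before and after 90 min at 30 °C.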
# D3 antag: D3 dopamine receptor (human) antagonism | max response, negative = inhibition, % | hit rate 2.5% among 360,000 | D3R cells, DiscoveRx beta-arrestin luminescence, antagonist mode; stronger effect = lower value | AID 652054; in the data active = max response below about -50%; inconclusive = no clear call, values can overlap the other calls; also: % is scaled to controls: 0 for no effect and ±100 for the full control effect
#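 Cells plated overnight at 1500 cells/well, then exposed to library compounds with dopamine controls for 90 minutes at 37 degrees C. DiscoveRx reagent added for 30–60 minutes at room temperature; luminescence read, quantitative HTS format.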
# PI4K2A inh: inhibitors of human PI4K2A | Q9BTU6 | purified PI4K2A, ADP-Glo luminescence, 1 h; stronger effect = lower value | activity change, negative = inhibition, % at 76.9 µM | hit rate 0.13% among 420,000 | AID 1346378; in the data active = activity change below about -50%; inconclusive = mostly about -30% to -49%;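 also: -100% = wells without enzyme as full effect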
# Target sequence (Q9BTU6 whole entry, looked up): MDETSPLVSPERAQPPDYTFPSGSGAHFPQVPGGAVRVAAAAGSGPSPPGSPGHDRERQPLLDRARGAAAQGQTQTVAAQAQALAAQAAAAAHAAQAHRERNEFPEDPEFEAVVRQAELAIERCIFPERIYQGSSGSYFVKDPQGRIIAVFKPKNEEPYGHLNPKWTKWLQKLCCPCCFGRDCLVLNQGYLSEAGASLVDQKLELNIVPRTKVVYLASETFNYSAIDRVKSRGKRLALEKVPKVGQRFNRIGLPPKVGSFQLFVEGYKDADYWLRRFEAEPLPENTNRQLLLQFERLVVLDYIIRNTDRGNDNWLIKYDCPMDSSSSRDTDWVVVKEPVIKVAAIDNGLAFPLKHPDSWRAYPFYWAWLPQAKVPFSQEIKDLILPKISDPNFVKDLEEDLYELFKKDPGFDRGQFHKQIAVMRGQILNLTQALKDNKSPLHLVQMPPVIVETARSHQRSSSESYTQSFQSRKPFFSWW
#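 In this quantitative HTS, ADP production by PI4K2A was quantified luminescently after 1 h at ambient temperature; 100 microM adenosine served as plate-quality control.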
# pAkt inh: Akt phosphorylation inhibition; activity change, % for hits at 50 µM; Neuro2A IGF-stimulated pAkt S473 HTRF, 20 min; stronger effect = lower value; AID 651550; hit rate 0.32% among 360,000; in the data active = activity change below about -80%; inconclusive = mostly about -51% to -80%; also: % is scaled to controls: 0 for no effect and ±100 for the full control effect
#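 Neuro2A cells (4,500/well, DMEM with 0.5% FBS) were treated with compound at a single 50 µM final concentration, stimulated with 6 nM IGF for 20 min at 37 °C, and lysed. Phospho-Akt Ser473 was read by HTRF as 665/615 ratio ×10^4.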
# The depositor's hits bear a star; i = inactive; ? = inconclusive; · = no result given; ! = a repeat was not active; [ ] = dose if it differs, or a comment.
SMILES,LDHA inh,D3 ag,RGS4 inh,D3 antag,PI4K2A inh,pAkt inh
Cc1cc(S(=O)(=O)NC[C@H]2O[C@@H](n3cnc4c(N)ncnc43)[C@H](O)[C@@H]2O)c(C)s1,-8,-1,17%,6,-3,i
COc1ccc2oc(=O)cc(CN(C)Cc3ccc(C)cc3)c2c1,-21,·,·,·,·,·
COc1ccccc1-c1nnc(NC(C)=O)s1,-9,-5,30%,-88*,-2,i
CCOC(=O)CC1=NS(=O)(=O)c2ccccc2N1,0,-9,-17%,3,1,-106%*
CCN(CC)S(=O)(=O)c1cc(NC(=O)CN2c3cccc4cccc(c34)S2(=O)=O)ccc1C,48,·,·,·,·,·
Cn1c(N2CCCCC2)nc2c1c(=O)n(Cc1cccc(Cl)c1)c(=O)n2C,1,·,·,·,·,·
Fc1ccc(-c2cn3ccccc3n2)cc1,-6,-3,25%,-4,-12,i
c1ccc(CN2CCN(c3nc(NCc4ccco4)c4ccccc4n3)CC2)cc1,4,-13,-15%,-82*,-3,i
O=C(c1nnsc1S(=O)c1ccc(Cl)cc1)N1CCOCC1 (centres undefined),-9,-13,?,-51*,6,i
CCN(CC(=O)NC(C)(C)C)C(=O)c1cc(C(C)C)nc2ccccc12,2,·,·,·,·,·
Cc1cc(C)c2c(N)c(C(=O)Nc3ccccc3C(F)(F)F)sc2n1,-7,6,-4%,·,-8,·
CCC(C)NCCOCCOc1ccc(Cl)c(C)c1C (centres undefined),-16,-13,12%,-64*,0,i
COc1ccc(-c2cn3c(n2)sc2cc(C(=O)Nc4cccc(SC)c4)ccc23)cc1,-11,77*,11%,·,-3,·
CCOC(=O)c1cnc2ccc(OC)cc2c1Nc1ccc2c(c1)OCCO2,5,0,0%,-70*,2,i
COC(=O)c1ccc(NC(=O)c2cccc(C)c2)cc1,-8,-2,4%,-52*,-1,i
O=C(CN1CCN(c2ccccc2)CC1)c1ccc2cc[nH]c2c1,-10,2,-5%,-63*,3,i
CS(=O)(=O)N1CCN(c2ccccc2NC(=S)NC(=O)c2cccs2)CC1,-2,-10,-24%,0,0,i
Cc1ccccc1S(=O)(=O)Cc1ccc(C(=O)N2CCN(c3cccc(C)c3C)CC2)o1,-2,27,-20%,-3,-2,-111%*
COc1ccc(/C=N/Nc2cc(C)nc(N3CCOCC3)n2)cc1OC,-5,1,-12%,50,3,i
COc1ccc(-n2c(C)cc(C(=O)COC(=O)c3ccc(O)cc3O)c2C)cc1,2,44*,-13%,55,-8,i
OCCn1c(-c2ccc(F)cc2)csc1=Nc1ccccc1,-3,-2,-24%,-11,0,i
Cc1ccc(CNC(=O)c2cc(-c3ccccc3)n(Cc3cc(C)no3)n2)cc1,2,7,-5%,17,4,i
CC(=O)NC12CC3CC(C1)CC(C(=O)NCc1cccc(Cl)c1)(C3)C2,0,·,·,·,·,·
COc1ccc2c(C)c(Cl)c(=O)oc2c1,-1,2,-9%,9,-2,i
COc1ccccc1C(C)NCC(=O)Nc1c(F)cccc1F (centres undefined),1,-28,6%,-56*,5,i
SMILES,LDHA inh,D3 ag,RGS4 inh,D3 antag,PI4K2A inh,pAkt inh
CS(=O)(=O)c1ccc(C(=O)OCC(=O)NC23CC4CC(CC(C4)C2)C3)cc1[N+](=O)[O-],-10,-11,-5%,-58*,-3,i
CCCCN(C=O)c1c(CC)nc2c(OCc3ccc(Cl)cc3Cl)cccn12,5,-13,·,-57*,-3,i
CCOC(=O)Cc1nnc(NC(=O)CSc2ccc(Cl)cc2)s1,3,-1,-7%,-53*,-1,i
Cc1ccc(C)c(N2CCN(C(=O)C3CCCN(S(=O)(=O)c4cccc5nsnc45)C3)CC2)c1 (centres undefined),-11,16,-16%,·,-3,·
CC(=O)Nc1c(O)nc(SCc2ccccc2C#N)[nH]c1=O,3,8,-25%,-51*,-1,i
Cc1ccc(NC(=O)Cn2c(-c3nonc3N)nc3ccccc32)cc1C,-2,4,15%,·,0,·
FC(F)(F)c1nc2nc(Cl)c(Cl)nc2n1CCCN1CCOCC1,-1,-19,·,-57*,-2,i
Cc1ccc2cc(CCNC(=O)c3ccco3)c(=O)[nH]c2c1,0,6,0%,-103*,4,i
Cc1ccc(C(NC(=O)NCCCN2CCOCC2)=C(Cl)Cl)cc1F,-1,0,4%,-75*,-10,i
O=C(Nc1ccc(CN2CCCCC2)cc1)Nc1ccc(Br)cc1Cl,-1,-29,1%,-79*,2,i
N#Cc1ccc(NC(=O)CN2CCN(c3ccccn3)CC2)cc1,2,49*,8%,12,2,i
CCSc1nc2ccccc2n1CC(N)=O,6,-9,4%,-18,-2,·
Cc1cc(C)cc(Oc2cnn(-c3ccc(C(F)(F)F)cn3)c(=O)c2Cl)c1,0,·,·,·,·,·
CCOC(=O)c1cnc2ccc(OC)cc2c1Nc1cccc(C(=O)O)c1,8,·,·,·,·,·
Cn1c(=O)c([N+](=O)[O-])c(Cl)c2ccccc21,-5,-21,-37%,-85*,-10,i
CC(=NNC(=S)N1CCCCCC1)c1cccc2cccnc12,7,-13,?,-71*,1,i
N#Cc1c(N)sc2c1-c1ccccc1CC2,75,·,·,·,·,·
CCCn1cnc2c(sc3nc4c(cc32)CSC(C)(C)C4)c1=O,4,-8,4%,-21,4,i
COc1ccccc1N1CCN(C2CCN(C(=O)COc3ccccc3)CC2)CC1,-12,-22,3%,-61*,7,i
Cc1cc(=O)[nH]c(SCC(=O)c2ccc(O)c(O)c2)n1,3,31*,-16%,-4,1,i
Cc1cc(N)c2cc(NC(=O)/C=C/c3ccccc3Cl)ccc2n1,-5,-15,?,-83*,9,i
CSc1nnc(-c2ccccc2)n1C,-16,-7,25%,-14,1,i
O=C(Cn1nc(Cc2cccnc2)c2ccccc2c1=O)Nc1ccc2c(c1)OCO2,2,-4,-29%,0,-6,i
O=C(COc1cccc2ccccc12)NNC(=O)Nc1ccccc1,-1,-26,6%,?,-1,i
O=C(Nc1ccc(Cl)c(C(F)(F)F)c1)C1Cc2c(-c3ccccc3)ccnc2O1 (centres undefined),-4,-1,·,?,-3,i
CCCCCCCCCCCCC(O)C(=O)O (centres undefined),·,·,50%[56.9 µM],·,·,·
